One experiment addresses Albumin (Bos taurus) (UniProt P02769). The experiment is described as follows: compounds binding labelled BSA control protein – biochemical, small-molecule microarray, Alexa647 label, 635/667 nm fluorescence, artefact control for SMM control protein annotation, profiling panel (AID 1118).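 Also: score merges 667 nm emission intensity and signal-to-noise per printed compound spot.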 The following applies: BSA-A647 binding, fluorescence 635 nm, higher = more signal.
Experiment [1] can be described thus: probe aXIP binding to arrayed compounds – biochemical, NeuroSMM set, 635/667 nm fluorescence, primary screen (AID 1119).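 Also: probe is the protein aXip251-270 applied at 1 µg/mL to compound-printed slides; binding of probe to printed compounds measured as 667 nm fluorescence plus signal to noise.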 The following applies: small-molecule microarray, higher = more signal, called active from +8 up or from −8 down.
The nature of experiment [2]: probe aNOTCH3 binding on compound microarray – biochemical, small-molecule microarray, 635/667 nm fluorescence, primary screen (AID 1120).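 Also: probe is a biotin-tagged antibody raised against NOTCH3 rather than NOTCH3 protein; score merges spot fluorescence near 667 nm with spot signal to noise.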 The following applies: higher = more signal.
Experiment [3] in a line: probe aNOTCH2 binding on compound microarray – biochemical, small-molecule microarray, 635/667 nm fluorescence, primary screen (AID 1121).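 Also: score merges feature fluorescence read at 667 nm with its signal to noise.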 The following applies: higher = more signal.
Experiment [4] concerns the target Carbonic anhydrase 2 (Homo sapiens) (UniProt P00918). The experiment is described as follows: compounds binding carbonic anhydrase 2 – biochemical, small-molecule microarray, Alexa647-labelled CAII, profiling panel (AID 1122). The following applies: CAII-A647 binding fluorescence, higher = more signal.
A short description of experiment [5]: COS7 lysate on small-molecule microarray, probe aHis, 635 nm (AID 1123).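 Also: z-score combines 667nm fluorescence intensity with signal-to-noise per printed compound spot.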 The following applies: COS7 cell lysate, fluorescence, higher = more signal.
A short description of experiment [6]: probe aLAP1 signal on lysate-treated microarray – cell lysate, small-molecule microarray, COS7 lysate, primary screen (AID 1124).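 Also: lysate comes from COS7 cells expressing LAP1 and is applied at 0.3 µg/mL; score merges spot fluorescence near 667 nm with signal-to-noise over triplicate slides.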 The following applies: probe aLAP1, fluorescence, higher = more signal.
The subject of another experiment is Sam68 (KHDRBS1). The experiment is described as follows: compounds binding KHDRBS1 protein – biochemical, small-molecule microarray, 635 nm fluorescence, primary screen (AID 1125).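 Also: score merges 667 nm channel intensity with signal to noise over triplicate slides.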 The following applies: higher = more signal.
Experiment [7] concerns Chordin-like protein 2 (CHRDL2). The experiment is described as follows: compounds binding chordin-like 2 – biochemical, small-molecule microarray, 635 nm fluorescence, primary screen (AID 1126).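 Also: printed compound slides probed with Chrdl2 protein at 4 µg/mL for 1 h at 4 C; score merges 667 nm emission intensity with signal to noise over three replicate slides.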 The following applies: fluorescence 635 nm, higher = more signal.
Experiment [8] addresses Concanavalin-A (Canavalia ensiformis) (UniProt P02866). The experiment is described as follows: compounds binding concanavalin A lectin – biochemical, small-molecule microarray, Alexa647 label, 635 nm, artefact control for SMM control protein annotation, primary screen (AID 1127).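 Also: z combines 667 nm emission intensity with signal-to-noise across three replicate slides.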 The following applies: ConA-A647 binding fluorescence, higher = more signal.
Experiment [9] in a line: compounds binding Alexa647 anti-His antibody – biochemical, small-molecule microarray, 635 nm fluorescence, artefact control for SMM control protein annotation, primary screen (AID 1128).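 Also: score merges feature fluorescence with signal-to-noise for each printed compound spot.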 The following applies: higher = more signal.
The subject of experiment [10] is Human papillomavirus type 1a E7 protein (residues 1-88). The experiment is described as follows: HPV1a E7 small-molecule binders, primary screen, biochemical, small-molecule microarray, residues 1-88, 635 nm (AID 1129). The following applies: small-molecule microarray binding, fluorescence 635 nm; higher = more signal.
Experiment [11] addresses Focal adhesion kinase 1 (Homo sapiens) (UniProt Q05397). The experiment is described as follows: PTK2 protein binding on printed compound slides – biochemical, small-molecule microarray, 635/667 nm fluorescence, BSA, DTT, primary screen (AID 1130).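 Also: composite of spot emission at 667 nm and signal to noise over triplicate slides.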 The following applies: 635 nm fluorescence, higher = more signal.
In experiment [12] the test system is Fibrinogen (Alexa647-labelled). The experiment is described as follows: Alexa647-fibrinogen binding to printed small molecules – biochemical, small-molecule microarray, 635/667 nm fluorescence, artefact control for SMM control-protein annotation, profiling panel (AID 1131).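 Also: z-score merges 667 nm fluorescence with per-spot signal-to-noise over triplicate slides.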 The following applies: fibrinogen-A647 binding fluorescence, higher = more signal.
For experiment [13], the target named is Follistatin (Homo sapiens) (UniProt P19883). The experiment is described as follows: FST protein binding to printed compounds – biochemical, small-molecule microarray, 635/667 nm fluorescence, primary screen (AID 1132). The following applies: 635 nm fluorescence, higher = more signal.
Chain of Follistatin (Homo sapiens) (P19883 whole entry, looked up): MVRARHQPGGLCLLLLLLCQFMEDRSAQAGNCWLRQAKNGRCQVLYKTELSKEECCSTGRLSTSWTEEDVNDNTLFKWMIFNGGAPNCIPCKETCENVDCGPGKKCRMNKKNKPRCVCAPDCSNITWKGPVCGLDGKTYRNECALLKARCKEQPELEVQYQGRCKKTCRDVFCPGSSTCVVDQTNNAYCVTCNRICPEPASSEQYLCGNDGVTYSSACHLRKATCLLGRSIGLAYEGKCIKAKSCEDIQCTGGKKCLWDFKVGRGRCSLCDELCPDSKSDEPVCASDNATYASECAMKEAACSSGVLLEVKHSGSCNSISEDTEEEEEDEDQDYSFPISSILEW
For experiment [14], the target named is Fibroblast growth factor 2 (Homo sapiens) (UniProt P09038). The experiment is described as follows: basic fibroblast growth factor binding to printed compounds – biochemical, small-molecule microarray, 635/667 nm fluorescence, primary screen (AID 1133). The following applies: FGF2, fluorescence 635/667, higher = more signal.
Chain of Fibroblast growth factor 2 (Homo sapiens) (P09038 whole entry, looked up): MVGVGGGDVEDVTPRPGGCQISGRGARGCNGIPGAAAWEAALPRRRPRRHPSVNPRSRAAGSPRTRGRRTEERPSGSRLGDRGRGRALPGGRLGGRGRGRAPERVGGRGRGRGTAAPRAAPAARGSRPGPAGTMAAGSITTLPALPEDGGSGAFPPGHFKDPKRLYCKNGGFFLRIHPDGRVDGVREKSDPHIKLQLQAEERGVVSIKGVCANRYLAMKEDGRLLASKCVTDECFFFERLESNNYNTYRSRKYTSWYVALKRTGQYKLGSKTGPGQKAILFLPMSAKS
Experiment [15] can be described thus: JC-1 mitochondrial potential readout, lung cancer cells – cell-based, A549, JC-1 fluorescence, basal, 24 h, 100 nL, profiling panel (AID 1138).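 Also: A549 lung adenocarcinoma cells under basal conditions with no added stimulus; test concentration not given here.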 The following applies: higher = more signal.
The next experiment deals with Lefty1. The experiment is described as follows: Lefty1 protein binding to printed compounds – biochemical, small-molecule microarray, 635/667 nm fluorescence, primary screen (AID 1139). The following applies: fluorescence 635/667, higher = more signal.
Experiment [16] has as its system wheat germ agglutinin (Triticum aestivum), Alexa647-labelled. The experiment is described as follows: Alexa647-WGA lectin binding to printed small molecules – biochemical, small-molecule microarray, 635/667 nm fluorescence, artefact control for SMM control-protein annotation, profiling panel (AID 1140).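 Also: score merges 667 nm feature emission with signal to noise over triplicate slides.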 The following applies: WGA-A647 binding, 635 nm fluorescence, higher = more signal.

Experiment [17] has as its target Luciferin 4-monooxygenase (Photinus pyralis) (UniProt P08659). The experiment is described as follows: inhibition of purified Photinus pyralis luciferase – biochemical, luminescence, purified enzyme, 2006 set, primary screen (AID 1141).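 Also: cell-free assay with purified firefly luciferase at 100 ng per well in PBS; test concentration not given here.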 The following applies: purified firefly luciferase, SteadyGlo luminescence, 30 min; higher = more signal, called active from +8 up or from −8 down.

Active and inactive are the calls of the source.

Chain of Luciferin 4-monooxygenase (Photinus pyralis) (P08659 whole entry, looked up): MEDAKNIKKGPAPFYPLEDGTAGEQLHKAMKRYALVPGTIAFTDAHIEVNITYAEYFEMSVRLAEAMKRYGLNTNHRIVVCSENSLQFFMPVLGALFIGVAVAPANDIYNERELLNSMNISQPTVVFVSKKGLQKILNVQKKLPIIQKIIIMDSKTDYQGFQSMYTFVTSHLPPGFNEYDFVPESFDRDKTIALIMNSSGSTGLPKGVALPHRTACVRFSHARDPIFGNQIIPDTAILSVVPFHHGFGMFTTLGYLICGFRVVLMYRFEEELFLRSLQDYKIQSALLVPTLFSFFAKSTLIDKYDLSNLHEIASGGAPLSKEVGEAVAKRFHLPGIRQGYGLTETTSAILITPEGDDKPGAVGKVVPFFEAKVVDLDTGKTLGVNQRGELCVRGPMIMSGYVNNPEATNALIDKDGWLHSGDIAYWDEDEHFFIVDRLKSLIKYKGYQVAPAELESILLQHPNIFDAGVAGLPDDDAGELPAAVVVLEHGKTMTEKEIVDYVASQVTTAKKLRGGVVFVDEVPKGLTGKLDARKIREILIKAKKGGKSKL
Chain of Concanavalin-A (Canavalia ensiformis) (P02866 whole entry, looked up): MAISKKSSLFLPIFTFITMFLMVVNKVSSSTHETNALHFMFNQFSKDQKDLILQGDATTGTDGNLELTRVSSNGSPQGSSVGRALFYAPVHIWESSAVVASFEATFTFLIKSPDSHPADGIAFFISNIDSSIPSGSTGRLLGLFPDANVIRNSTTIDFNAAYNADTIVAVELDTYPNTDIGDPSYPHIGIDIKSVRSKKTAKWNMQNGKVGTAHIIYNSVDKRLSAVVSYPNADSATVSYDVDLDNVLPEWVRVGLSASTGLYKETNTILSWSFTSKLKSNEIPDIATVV
Chain of Albumin (Bos taurus) (P02769 whole entry, looked up): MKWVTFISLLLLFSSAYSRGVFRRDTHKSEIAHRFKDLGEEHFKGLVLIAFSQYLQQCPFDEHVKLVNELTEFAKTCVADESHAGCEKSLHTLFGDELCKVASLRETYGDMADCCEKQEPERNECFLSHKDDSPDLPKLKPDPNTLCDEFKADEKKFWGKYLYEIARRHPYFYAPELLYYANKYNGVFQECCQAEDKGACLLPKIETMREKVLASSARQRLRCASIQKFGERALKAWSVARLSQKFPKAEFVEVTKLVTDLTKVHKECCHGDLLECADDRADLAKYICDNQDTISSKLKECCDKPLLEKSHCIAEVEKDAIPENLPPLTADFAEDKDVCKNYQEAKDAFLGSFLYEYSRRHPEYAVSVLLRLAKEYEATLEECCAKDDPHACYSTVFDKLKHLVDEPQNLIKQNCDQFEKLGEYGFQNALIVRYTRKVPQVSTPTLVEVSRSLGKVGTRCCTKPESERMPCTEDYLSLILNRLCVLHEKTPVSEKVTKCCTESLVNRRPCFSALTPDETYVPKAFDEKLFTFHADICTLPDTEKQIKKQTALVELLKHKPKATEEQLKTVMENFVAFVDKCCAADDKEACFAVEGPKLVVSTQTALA
Chain of Focal adhesion kinase 1 (Homo sapiens) (Q05397 whole entry, looked up): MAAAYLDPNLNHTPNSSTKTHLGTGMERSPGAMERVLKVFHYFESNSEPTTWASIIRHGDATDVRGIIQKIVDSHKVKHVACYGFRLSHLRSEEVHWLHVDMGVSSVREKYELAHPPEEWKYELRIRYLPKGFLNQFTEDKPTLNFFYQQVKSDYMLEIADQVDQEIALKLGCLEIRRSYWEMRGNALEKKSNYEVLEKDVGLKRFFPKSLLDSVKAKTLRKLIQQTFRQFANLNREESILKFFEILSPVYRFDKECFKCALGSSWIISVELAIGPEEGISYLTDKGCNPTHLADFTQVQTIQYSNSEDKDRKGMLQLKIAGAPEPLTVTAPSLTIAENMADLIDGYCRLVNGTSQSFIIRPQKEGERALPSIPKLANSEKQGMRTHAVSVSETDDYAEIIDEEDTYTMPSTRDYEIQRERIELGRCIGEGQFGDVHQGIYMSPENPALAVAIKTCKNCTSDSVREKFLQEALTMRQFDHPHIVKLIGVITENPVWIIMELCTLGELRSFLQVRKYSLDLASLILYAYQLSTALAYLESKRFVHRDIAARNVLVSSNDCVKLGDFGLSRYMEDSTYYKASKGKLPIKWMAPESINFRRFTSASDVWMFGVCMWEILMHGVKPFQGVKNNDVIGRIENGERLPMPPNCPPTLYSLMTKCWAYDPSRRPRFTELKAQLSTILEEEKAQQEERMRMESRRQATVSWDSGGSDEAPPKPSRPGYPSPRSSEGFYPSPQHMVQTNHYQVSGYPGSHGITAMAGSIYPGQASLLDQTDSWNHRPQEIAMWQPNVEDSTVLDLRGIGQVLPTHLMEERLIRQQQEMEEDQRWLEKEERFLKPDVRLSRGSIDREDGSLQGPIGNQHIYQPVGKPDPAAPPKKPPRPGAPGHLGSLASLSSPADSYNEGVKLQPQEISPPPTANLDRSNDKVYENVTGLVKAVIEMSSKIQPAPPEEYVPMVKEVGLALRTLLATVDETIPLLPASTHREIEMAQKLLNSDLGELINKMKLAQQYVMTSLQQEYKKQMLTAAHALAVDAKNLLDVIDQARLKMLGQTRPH

In the case of `CC(C)C(=C=CC[C@@H](O)c1cccc(OCCO)c1)C[C@@H](O)c1ccccn1`, the composite z-score in the experiment with Albumin (Bos taurus) was 0.0608; in experiment [2] it was -0.0362; in experiment [3], -0.123; in experiment [4], 0.26; in experiment [5], -0.293; in experiment [6] it was 0.726. Also, the composite z-score in the experiment with Sam68 (KHDRBS1) is -0.228; in experiment [7], -0.377; in [8], -0.155; in experiment [9], 1.39; in experiment [10] it was -0.0234; in experiment [11] it was 0.0046. Besides, the composite z-score was -1.15 in experiment [12]; 0.484 in experiment [13]; -0.0241 in experiment [14]; 0.402 with Lefty1; 0.782 in experiment [16]. For the same molecule, the composite Z-score in experiment [1] was -0.259 (inactive). The z-score was 0.386 in experiment [15] and 0.179 (inactive) in experiment [17].

As to `C=C(/C(=C/C[C@H](OC(=O)c1ccncc1)c1ccccc1OCCO)c1cnc2ccccc2c1)C(C)C`, the composite z-score with Albumin (Bos taurus) was 0.706; in experiment [2], 0.145; in [3] it was -0.126; in experiment [4], 0.566; in experiment [5], 0.443; in experiment [6], 0.0737. The composite z-score in the experiment on Sam68 (KHDRBS1) came to 1.31; in [7], 1.18; in experiment [8], 1.19; in experiment [9], 1.23; in [10] it was 1.22; in experiment [11], 0.374. Moreover, the composite z-score in experiment [12] stood at 0.958; in experiment [13], 1.39; in experiment [14] it was 1.42; in the experiment with Lefty1 it was 1.39; in experiment [16], 0.846. The composite Z-score in experiment [1] was 0.0746 (inactive). Also, the z-score in experiment [15] is 0.707; in experiment [17], -0.177 (inactive).

Regarding `CCN(CC)c1ccc(N2CC=CC34O[C@@H]5/C=C\CCC(C)OC(=O)C5[C@H]3C(=O)N(C(C)CO)[C@@H]4C2=O)cc1` (stereo not given in full), the composite z-score was -0.739 in the experiment with Albumin (Bos taurus); -0.24 in experiment [2]; -0.148 in experiment [3]; 0.42 in [4]; -0.175 in experiment [5]; -0.165 in experiment [6]. Also, the composite z-score was -0.0199 in the experiment with Sam68 (KHDRBS1); 0.142 in experiment [7]; -1.09 in experiment [8]; -0.361 in experiment [9]; -0.935 in [10]; 0.212 in [11]. In addition, the composite z-score is -0.145 in [12]; 0.565 in [13]; -0.0619 in [14]; 0.321 with Lefty1; -0.663 in experiment [16]. The composite Z-score in experiment [1] is 0.451 (inactive). Besides, the z-score in experiment [15] was 0.723; in experiment [17], -1.5 (inactive).

Take `COc1cc(NN2C(C(O)c3cc(OC)c(OC)c(OC)c3)C=CC3C(=O)N(c4ccccc4)C(=O)C32)cc(OC)c1OC` (stereo not given): the composite z-score was 1.06 with Albumin (Bos taurus); 0.612 in experiment [2]; 0.044 in experiment [3]; 0.722 in [4]; 2.19 in experiment [5]; 0.289 in experiment [6]. Moreover, the composite z-score was determined as 1.32 in the experiment with Sam68 (KHDRBS1); 0.476 in experiment [7]; 1.2 in experiment [8]; 1.41 in [9]; 1.27 in experiment [10]; 0.6 in experiment [11]. Besides, the composite z-score amounted to 1.04 in [12]; 1.28 in [13]; 1.56 in [14]; 0.133 with Lefty1; 0.848 in experiment [16]. Also, in experiment [1], the composite Z-score is 0.573 (inactive). For the same molecule, the z-score in experiment [15] was -0.609; in [17] it was -0.771 (inactive).

These data come from PubChem BioAssay.
